Reference: PubChem BioAssay (NCI)
This is part of a sample that, as a whole, favours compounds with a hit. Of some 83,000 tested, about 20% had one in any assay.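 96-well plates, one dose, 48 hours. Percent growth reported; active if below 10.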 Calls of active or inactive are those of the source.

These compounds were tested on M14 melanoma (assay: NCI-60 one-dose screen, 48 h (100 = growth as untreated, 0 = no growth, -100 = all killed)). Conditions: 10 µM.
For `C=C1CCC2C3(C)COC(c4cc(F)cc(F)c4)OC3CCC2(C)C1C/C=C1/C(=O)OCC1O` (stereo not drawn), the growth was -64.6% (active). In the case of `Cc1cc(C(F)(F)F)ccc1C(=O)Nc1sc2c(c1C#N)CCC(=O)C2`, the growth is reported as -59.2% (active). `N#Cc1c(Cl)nc(SCc2ccc(F)cc2)nc1-c1ccc(F)cc1` was tested, and the growth was 103% (inactive).
